Measured values from the supplement of paper PMC3545927.
The other results are listed elsewhere or left out. The hit rate among all sequences tested is not known here.

B1: HC1481 (peptide)
chain: CATRCFDSTVAGNASASA
B2: HC611 (peptide)
chain: CAILQASLLKAGNASASA
B3: HC2560 (peptide)
chain: CASTPCSACLAGNASASA
B4: HC2264 (peptide)
chain: CAILEVVTSTAGNASASA
B5: HC1698 (peptide)
chain: CAMTECSQHLAGNASASA
B6: HC2018 (peptide)
chain: CAVTCCSMSYAGNASASA
B7: HC1367 (peptide)
chain: CANAEDVVCCAGNASASA
B8: FS-1147 (peptide)
chain: CAPGSRKRRTAGNASASA
B9: FS-832 (peptide)
chain: CANCSREARGAGNASASA
B10: HC313 (peptide)
chain: CANCSIYPGHAGNASASA
B11: HC222 (peptide)
chain: CAIDTLTCGFAGNASASA
B12: FS-171 (peptide)
chain: CAISERQARFAGNASASA
B13: FS-208 (peptide)
chain: CAVVNRKARFAGNASASA
B14: FS-539 (peptide)
chain: CAIDRRIARFAGNASASA
B15: FS-551 (peptide)
chain: CANCSRKRRTAGNASASA
B16: HC2526 (peptide)
chain: CASTPCSMHLAGNASASA
B17: HC1316 (peptide)
chain: CAVHGCPLPPAGNASASA
B18: HC1672 (peptide)
chain: CAEEECSQHLAGNASASA
B19: EK2 (peptide)
chain: CAGDRVYIHPAGNASASA
B20: HC1715 (peptide)
chain: CAMEHCSQHLAGNASASA
B21: HC455 (peptide)
chain: CAHPDATYSRAGNASASA
B22: HC1387 (peptide)
chain: CAHHNLVYSTAGNASASA
B23: HC461 (peptide)
chain: CAPWITPRCLAGNASASA
B24: FS-701 (peptide)
chain: CAPMSRGDRFAGNASASA
B25: FS-372 (peptide)
chain: CAQWIRVKRTAGNASASA
B26: FS-1034 (peptide)
chain: CALWSRYGRFAGNASASA
B27: FS-1392 (peptide)
chain: CAQRSRQKKTAGNASASA
B28: HC1373 (peptide)
chain: CASWTGALVTAGNASASA
B29: FS-199 (peptide)
chain: CASWNRVARTAGNASASA
B30: FS-204 (peptide)
chain: CATRSRRGRFAGNASASA
B31: FS-1037 (peptide)
chain: CAMPRRRGRFAGNASASA
B32: FS-280 (peptide)
chain: CAPGSRKARFAGNASASA
B33: HC2281 (peptide)
chain: CANLEVVTSTAGNASASA
B34: FS-1035 (peptide)
chain: CAMKSRLRRTAGNASASA
B35: FS-81 (peptide)
chain: CAQLSRAGRSAGNASASA
B36: FS-515 (peptide)
chain: CAVRGRAGRSAGNASASA
B37: FS-971 (peptide)
chain: CAAKGRAGRSAGNASASA
B38: HC1258 (peptide)
chain: CAPPSVASSSAGNASASA
B39: FS-2548 (peptide)
chain: CARCRRSVSSAGNASASA
B40: FS-1998 (peptide)
chain: CARCRRTVSMAGNASASA
B41: FS-3073 (peptide)
chain: CARSARKSNFAGNASASA
B42: HC2119 (peptide)
chain: CAPDVVCCSMAGNASASA
B43: FS-2302 (peptide)
chain: CARSARDVSSAGNASASA
B44: FS-3168 (peptide)
chain: CARSARDTAQAGNASASA
B45: FS-3077 (peptide)
chain: CARSERDVLLAGNASASA
B46: FS-2085 (peptide)
chain: CARSARPLVQAGNASASA
B47: FS-2628 (peptide)
chain: CADHRRSVDSAGNASASA
B48: HC2113 (peptide)
chain: CARDVVCCSMAGNASASA
B49: HC1362 (peptide)
chain: CAGSWSTVSSAGNASASA
B50: HC1556 (peptide)
chain: CASVAHDGAGAGNASASA

Target: furin, P09958
Assay: furin cleavage Z-score vs untreated control; higher = more cleavage, active = 3.5 or more, inactive = 1 or less, 8 variable residues between constant flanks
Method: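 Multiplexed peptide-cDNA fusion cleavage assay. 8-mer variable peptides flanked by constant Cys-Ala (N-term) and Ala-Gly-Asn-Ala-Ser-Ala-Ser-Ala (C-term) and conjugated to a cDNA oligonucleotide were bead-immobilised via the N-terminus. They were treated with purified furin at a 1:10 enzyme:substrate ratio in 50 mM HEPES pH 7.5, 1 mM CaCl2, 100 mM NaCl for 7.5, 15 or 30 min. Released cDNA was counted by next-generation sequencing, and log counts versus no-furin controls were lowess-adjusted and converted to robust Z-scores.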

Sequence of furin, P09958 (P09958 whole entry): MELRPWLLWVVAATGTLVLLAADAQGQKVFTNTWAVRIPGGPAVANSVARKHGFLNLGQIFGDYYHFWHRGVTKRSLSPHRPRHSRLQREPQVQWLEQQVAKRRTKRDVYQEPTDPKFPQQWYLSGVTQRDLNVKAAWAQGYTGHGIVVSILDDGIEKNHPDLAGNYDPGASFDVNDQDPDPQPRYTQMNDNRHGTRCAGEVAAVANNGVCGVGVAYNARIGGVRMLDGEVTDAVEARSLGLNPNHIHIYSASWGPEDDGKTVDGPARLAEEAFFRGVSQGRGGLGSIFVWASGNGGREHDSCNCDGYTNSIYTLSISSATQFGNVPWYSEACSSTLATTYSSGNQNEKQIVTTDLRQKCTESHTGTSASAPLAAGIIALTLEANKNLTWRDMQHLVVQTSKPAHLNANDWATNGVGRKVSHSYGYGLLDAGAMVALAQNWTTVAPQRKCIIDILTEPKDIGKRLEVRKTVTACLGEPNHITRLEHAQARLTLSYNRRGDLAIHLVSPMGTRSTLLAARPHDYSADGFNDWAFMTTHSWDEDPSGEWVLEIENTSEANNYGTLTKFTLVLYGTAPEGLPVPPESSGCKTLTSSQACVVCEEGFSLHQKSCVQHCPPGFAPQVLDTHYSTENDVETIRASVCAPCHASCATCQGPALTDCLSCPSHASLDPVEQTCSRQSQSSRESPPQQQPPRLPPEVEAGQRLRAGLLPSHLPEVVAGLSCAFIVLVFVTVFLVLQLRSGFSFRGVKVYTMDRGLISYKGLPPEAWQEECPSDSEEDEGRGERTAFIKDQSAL

| Sequence | furin cleavage Z-score (7.5 min) | furin cleavage Z-score (15 min) | furin cleavage Z-score (30 min) |
| --- | --- | --- | --- |
| B1 | 1.01 | 0.491 (inactive) | 0.363 (inactive) |
| B2 | -0.334 (inactive) | -0.703 (inactive) | -0.0413 (inactive) |
| B3 | 0.847 (inactive) | -0.78 (inactive) | 0.791 (inactive) |
| B4 | -1.51 (inactive) | -0.366 (inactive) | 0.122 (inactive) |
| B5 | 0.478 (inactive) | 0.668 (inactive) | 0.28 (inactive) |
| B6 | 0.12 (inactive) | -1.47 (inactive) | -1.48 (inactive) |
| B7 | -0.652 (inactive) | -1.38 (inactive) | -0.581 (inactive) |
| B8 | 11.2 (active) | 13.8 (active) | 9.92 (active) |
| B9 | -1.13 (inactive) | -0.942 (inactive) | -0.54 (inactive) |
| B10 | 0.763 (inactive) | -0.054 (inactive) | 0.871 (inactive) |
| B11 | 0.261 (inactive) | -0.013 (inactive) | 0.099 (inactive) |
| B12 | 0.813 (inactive) | -0.669 (inactive) | 1.86 |
| B13 | 6.98 (active) | 8.16 (active) | 8.51 (active) |
| B14 | 1.87 | 1.35 | 3.96 (active) |
| B15 | 9.83 (active) | 9.81 (active) | 7.5 (active) |
| B16 | 0.123 (inactive) | 0.577 (inactive) | 0.242 (inactive) |
| B17 | -0.297 (inactive) | 0.367 (inactive) | 0.0305 (inactive) |
| B18 | 0.0201 (inactive) | 1.31 | 0.995 (inactive) |
| B19 | -0.225 (inactive) | -0.247 (inactive) | -0.383 (inactive) |
| B20 | -0.776 (inactive) | -0.0908 (inactive) | 0.617 (inactive) |
| B21 | -0.242 (inactive) | -1.51 (inactive) | -2.12 (inactive) |
| B22 | 0.206 (inactive) | 0.355 (inactive) | 0.257 (inactive) |
| B23 | 1.9 | 1.18 | 0.0858 (inactive) |
| B24 | -0.701 (inactive) | -0.0648 (inactive) | 0.556 (inactive) |
| B25 | 10 (active) | 8.77 (active) | 8.64 (active) |

| Sequence | furin cleavage Z-score (7.5 min) | furin cleavage Z-score (15 min) | furin cleavage Z-score (30 min) |
| --- | --- | --- | --- |
| B26 | 0.532 (inactive) | 1.92 | -0.157 (inactive) |
| B27 | -1.4 (inactive) | -0.885 (inactive) | 0.286 (inactive) |
| B28 | 1.05 | 1.42 | 0.57 (inactive) |
| B29 | 4.98 (active) | 4.02 (active) | 5.03 (active) |
| B30 | 2.71 | 5.35 (active) | 4.64 (active) |
| B31 | -0.497 (inactive) | 1.44 | 2.55 |
| B32 | 7.61 (active) | 8.81 (active) | 9.66 (active) |
| B33 | 0.776 (inactive) | -1.12 (inactive) | -0.725 (inactive) |
| B34 | 6.13 (active) | 6.71 (active) | 5.42 (active) |
| B35 | 6.21 (active) | 8.4 (active) | 8.08 (active) |
| B36 | 1.52 | 1.9 | 0.698 (inactive) |
| B37 | 7.82 (active) | 7.81 (active) | 6.06 (active) |
| B38 | 0.0747 (inactive) | 0.138 (inactive) | 0.956 (inactive) |
| B39 | 4.14 (active) | 2.68 | 3.73 (active) |
| B40 | 1.07 | 2.14 | 4.65 (active) |
| B41 | -1.18 (inactive) | 0.463 (inactive) | -0.0584 (inactive) |
| B42 | -0.96 (inactive) | 1.32 | -0.361 (inactive) |
| B43 | 9.56 (active) | 8.78 (active) | 6.82 (active) |
| B44 | 5.29 (active) | 5.99 (active) | 5.11 (active) |
| B45 | 1.87 | -0.515 (inactive) | 0.482 (inactive) |
| B46 | -2.45 (inactive) | 0.432 (inactive) | -1.67 (inactive) |
| B47 | -1.5 (inactive) | 0.662 (inactive) | 1.77 |
| B48 | 0.281 (inactive) | -1.32 (inactive) | 2.45 |
| B49 | 0.499 (inactive) | -0.166 (inactive) | -0.172 (inactive) |
| B50 | -0.273 (inactive) | -3.13 (inactive) | 0.415 (inactive) |
